Results filed as inconclusive are left out. The source made the active and inactive calls. The call rests on the fitted dose curve; in most records, active means well fitted cell-killing curve with a large enough effect; inconclusive means small, poorly fitted or top-dose-only effect, or effect the other way; inactive means flat fitted curve, though single readings scatter.
Legend:
Experiment in all cases: Primary qHTS to identify gynecologic anti-cancer compounds using libraries of approved drugs and bioactive compounds (AID 1345084); further: nearly all actives have a fitted effect of over 55% in size
Details in all cases: Gynecologic cancer cell panel viability, ATPlite luminescence, 48 h; series mostly up to 57.5 µM
[1] = tested on: OV90
Summary of the method: (§1)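 Luminescence from the ATPlite ATP-monitoring reagent indicates viable cell number; lower signal means cytotoxicity. Cells received compound 16 h after seeding and were exposed for 48 h across five concentrations.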

[2] = tested on: PA-1
Summary of the method: as §1

[3] = tested on: SKOV3
Summary of the method: as §1

[4] = tested on: Tov-21-G
Summary of the method: as §1

[5] = tested on: Tov112D
Summary of the method: as §1
On the % scale 0 is the no-effect control and ±100 the full control effect.

CC12CC34CC(O)C5C(CO)(CO)CC(=O)CC5(C)C3CC1C2C4 (stereo not given)
inactive: Potency [1] | Potency [2] | Potency [3] | Potency [4] | Potency [5]

C=C(COC(=O)CC(C)C)C1Cc2cc(C(C)=O)ccc2O1 (stereo not given)
inactive: Potency [1] | Potency [2] | Potency [3] | Potency [4] | Potency [5]

COc1cc([C@H]2OC[C@](O)(Cc3ccc(O[C@@H]4O[C@H](CO)[C@@H](O)[C@H](O)[C@H]4O)c(OC)c3)[C@@H]2CO)ccc1O
inactive: Potency [1] | Potency [2] | Potency [3] | Potency [4] | Potency [5]

CC(=O)NC(C(=O)OC1CCC(C)(C)C2CC=C3C(=O)OCC3C12C)C(C)C (stereo not given)
inactive: Potency [1] | Potency [2] | Potency [3] | Potency [4] | Potency [5]

COc1cc(CCCO)ccc1O[C@@H]1O[C@H](CO)[C@@H](O)[C@H](O)[C@H]1O
inactive: Potency [1] | Potency [2] | Potency [3] | Potency [4] | Potency [5]

CC(C)=CCC[C@](C)(O[C@@H]1O[C@H](CO[C@@H]2OC[C@H](O)[C@H](O)[C@H]2O)[C@@H](O)[C@H](O)[C@H]1O)[C@H]1CC[C@]2(C)[C@@H]1[C@H](O)C[C@@H]1[C@@]3(C)CC[C@H](O[C@@H]4O[C@H](CO)[C@@H](O)[C@H](O)[C@H]4O[C@@H]4O[C@H](CO)[C@@H](O)[C@H](O)[C@H]4O)C(C)(C)[C@@H]3CC[C@]12C
inactive: Potency [1] | Potency [2] | Potency [3] | Potency [4] | Potency [5]

C=C1CC/C=C(/C(=O)O)CCC2C1CC2(C)C (stereo not given)
inactive: Potency [1] | Potency [2] | Potency [3] | Potency [4] | Potency [5]

C/C=C/C1OC2=C(C(=O)OC2(C)O)C(O)C1O (stereo not given)
inactive: Potency [1] | Potency [2] | Potency [3] | Potency [4] | Potency [5]

C=C[C@H]1[C@H](O[C@@H]2O[C@H](CO)[C@@H](O)[C@H](O)[C@H]2O)OC=C(C(=O)OC)[C@H]1CC=O
inactive: Potency [1] | Potency [2] | Potency [3] | Potency [4] | Potency [5]

CC1=COC(OC2OC(CO)C(O)C(O)C2O)C2C(CO)CC(OC(=O)/C=C/c3ccc(O)cc3)C12 (stereo not given)
inactive: Potency [1] | Potency [2] | Potency [3] | Potency [4] | Potency [5]

CC(=O)c1ccc(O[C@@H]2OC[C@@H](O)[C@H](O)[C@H]2O[C@]2(CO)O[C@H](CO)[C@@H](O)[C@@H]2O)c(O)c1
inactive: Potency [1] | Potency [2] | Potency [3] | Potency [4] | Potency [5]

COC(=O)Cn1nc(-c2cccc(OC)c2)c2ccccc21
inactive: Potency [1] | Potency [2] | Potency [3] | Potency [4] | Potency [5]

Oc1ccc(CC2NCCc3cc(O)c(O)cc32)cc1 (stereo not given)
inactive: Potency [1] | Potency [2] | Potency [3] | Potency [4] | Potency [5]

C=C(C)[C@@H]1CC[C@]2(CO)CC[C@]3(C)[C@H](CC[C@@H]4[C@@]5(C)CC[C@H](O)C(C)(C)[C@@H]5CC[C@]43C)[C@@H]12
inactive: Potency [1] | Potency [2] | Potency [3] | Potency [4] | Potency [5]

Nc1ncnc2c1C(=O)N(c1ccc(C3CCC(CC(=O)O)CC3)cc1)CCO2 (stereo not given)
inactive: Potency [1] | Potency [2] | Potency [3] | Potency [4] | Potency [5]

CC(=O)O[C@@H]1[C@H](O[C@@H]2OC[C@](O)(CO)[C@H]2O)[C@@H](O[C@@H]2O[C@@H](C)[C@H](O)[C@@H](O[C@@H]3O[C@H](CO)[C@@H](O)[C@H](O)[C@H]3O)[C@H]2O)[C@H](OC(=O)[C@]23CCC(C)(C)C[C@H]2C2=CCC4[C@@]5(C)C[C@H](O)[C@H](O[C@@H]6O[C@H](C(=O)O)[C@@H](O)[C@H](O)[C@H]6O)[C@@](C)(C(=O)O)C5CC[C@@]4(C)[C@]2(C)CC3)O[C@@H]1C (stereo not given in full)
inactive: activity change, negative = cytotoxicity [1] 0.0108% [at 6.55 µM] | activity change, negative = cytotoxicity [2] 3.28% [at 6.55 µM] | activity change, negative = cytotoxicity [3] 27% [at 6.55 µM] | activity change, negative = cytotoxicity [4] 0.936% [at 6.55 µM] | activity change, negative = cytotoxicity [5] -2.6% [at 6.55 µM]

C=C1CCC2C(C)(C)CC(O)CC2(C)C1CCC(C)CCOC(=O)CCC(=O)O (stereo not given)
inactive: Potency [1] | Potency [2] | Potency [3] | Potency [4] | Potency [5]

CC(C)C1NC(=O)C(CC2(O)c3ccccc3N3C(=O)C(Cc4ccccc4)NC32)NC1=O (stereo not given)
inactive: Potency [1] | Potency [2] | Potency [3] | Potency [4] | Potency [5]

COC(=O)C1=CO[C@@H](O[C@@H]2O[C@H](CO)[C@@H](O)[C@H](O)[C@H]2O)[C@@H]2[C@@H](C(=O)O)CC[C@H]12
inactive: Potency [1] | Potency [2] | Potency [3] | Potency [4] | Potency [5]

Oc1ccccc1-c1cc(-c2ccccc2F)[nH]n1
inactive: Potency [1] | Potency [2] | Potency [3] | Potency [4] | Potency [5]

CCC(C)/C=C(C)/C=C/C1=CC2=C(Cl)C(=O)C(C)(OC(C)=O)C(=O)C2=CN1CCCCC(N)C(=O)O (stereo not given)
inactive: Potency [1] | Potency [2] | Potency [3] | Potency [4] | Potency [5]

Cc1ccc(-c2c(-c3nn(C)c4ncnc(N5CC[C@H](N6CCCCC6)C5)c34)cnn2C)cc1
inactive: Potency [1] | Potency [2] | Potency [3] | Potency [4] | Potency [5]

Reference: PubChem BioAssay (NCATS)
